In PubChem BioAssay:
Active and inactive are the calls of the source.

Legend:
[1] = tested on: Plasmodium falciparum Sir2 (PF13_0152, Sir2A); assay: Plasmodium falciparum Sir2A binding compounds – biochemical, small-molecule microarray, 635 nm fluorescence, primary screen (AID 1098); details: fluorescence 635 nm, higher = more signal;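 also: score merges spot fluorescence intensity with its signal-to-noise ratio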
[2] = probe aDKK1 binding to arrayed compounds – biochemical, biotinylated probe, 635/667 nm fluorescence, primary screen (AID 1099); details: small-molecule microarray, higher = more signal;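 also: score merges 667nm spot fluorescence with signal to noise across triplicate slides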
[3] = probe aCHRDL2 binding to arrayed compounds – biochemical, biotinylated probe, 635/667 nm fluorescence, primary screen (AID 1100); details: small-molecule microarray, higher = more signal
[4] = change in splice reporter luminescence, either direction, cell-based, HEK293, spliceosome inhibition project, primary screen (AID 1101); details: HEK293 splicing luciferase reporter, 24 h, higher = more signal, called active from +8 up or from −8 down;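 also: HEK293 cells carrying a splicing-competent luciferase reporter gene; test concentration not given here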
[5] = molecular target: Fibroblast growth factor 10 (Homo sapiens) (UniProt O15520); assay: compounds binding fibroblast growth factor 10 – biochemical, small-molecule microarray, 635 nm fluorescence, primary screen (AID 1102); details: FGF10 binding, fluorescence 635 nm, higher = more signal
[6] = tested on: glycogen synthase kinase-3 (GSK3A per assay name; protocol says GSK3B); assay: compounds binding glycogen synthase kinase-3 – biochemical, small-molecule microarray, 635 nm fluorescence, GSK3A, primary screen (AID 1103); details: fluorescence 635 nm, higher = more signal; also: the record names both GSK3A and GSK3B
[7] = molecular target: Epidermal growth factor receptor (Homo sapiens) (UniProt P00533); assay: compounds binding epidermal growth factor receptor – biochemical, small-molecule microarray, 635 nm fluorescence, primary screen (AID 1104); details: EGFR binding, higher = more signal;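 also: score merges 667 nm emission intensity with spot signal to noise over triplicate slides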
[8] = molecular target: Follistatin-related protein 3 (Homo sapiens) (UniProt O95633); assay: compounds binding follistatin-related protein 3 – biochemical, small-molecule microarray, 635 nm fluorescence, primary screen (AID 1105); details: FSTL3 binding, higher = more signal;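 also: score merges emission near 667 nm and signal to noise per printed spot across three slides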
[9] = molecular target: Dickkopf-related protein 1 (Homo sapiens) (UniProt O94907); assay: small molecules binding DKK1 protein – biochemical, small-molecule microarray, 635 nm fluorescence scan, primary screen (AID 1106); details: higher = more signal;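 also: score merges emission near 667 nm with signal to noise over three replicate slides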
[10] = tested on: Inhibin beta A chain (activin A); assay: small molecules binding activin A – biochemical, small-molecule microarray, 635 nm fluorescence scan, primary screen (AID 1107); details: INHBA, higher = more signal;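 also: mouse activin A protein probed at 4.33 µg/mL on printed slides; score merges bound-protein fluorescence near 667 nm with spot signal-to-noise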
[11] = tested on: Human papillomavirus type 1a protein E7 (residues 44-93); assay: small molecules binding HPV E7 44-93 – biochemical, small-molecule microarray, residues 44-93, 635 nm fluorescence, primary screen (AID 1108); details: fluorescence 635 nm, higher = more signal;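 also: E7 fragment applied at 1 µg/mL in TBST for 1 h at 4 C; score combines spot fluorescence with its signal to noise ratio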
[12] = hepatitis C replication reporter changes, two-sided – Huh7 cells, luciferase reporter, HCV replication inhibitor project, primary screen (AID 1109); details: Huh7 HCV replicon luciferase reporter, 48 h; higher = more signal;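 also: huh7 hepatoma cells harbouring a luciferase neomycin HCV replicon reporter; luciferase luminescence as measure of HCV replicon replication; test concentration not given here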
[13] = molecular target: Left-right determination factor 2 (Homo sapiens) (UniProt O00292); assay: small molecules binding LEFTY2 protein – biochemical, small-molecule microarray, 635 nm fluorescence scan, primary screen (AID 1110); details: higher = more signal
[14] = molecular target: Calmodulin-1 (Homo sapiens) (UniProt P0DP23); assay: small molecules binding calmodulin-1 with EGTA – biochemical, small-molecule microarray, Cy5-labelled CALM1, profiling panel (AID 1111); details: Cy5-CALM1 binding fluorescence, higher = more signal;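 also: labelled calmodulin applied in Tris saline Tween buffer holding calcium plus EGTA and DTT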
[15] = molecular target: Calmodulin-1 (Homo sapiens) (UniProt P0DP23); assay: small molecules binding Ca-loaded calmodulin-1 – biochemical, small-molecule microarray, Cy5-labelled CALM1, plus calcium, artefact control for SMM control-protein annotation, profiling panel (AID 1112); details: Cy5-CALM1 binding fluorescence, higher = more signal;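 also: score merges spot fluorescence with signal to noise from triplicate slides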
[16] = probe aWnt5a binding to arrayed compounds – biochemical, biotinylated probe, 635/667 nm fluorescence, primary screen (AID 1113); details: small-molecule microarray, higher = more signal;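 also: score merges 667 nm fluorescence intensity with signal-to-noise per printed feature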
[17] = probe aShh binding to arrayed compounds – biochemical, biotinylated probe, 635/667 nm fluorescence, primary screen (AID 1114); details: small-molecule microarray, higher = more signal;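 also: probe is biotin-labelled aShh protein from a stem cell growth factor screen; measures binding of labelled protein to compounds printed on the slide; score merges feature fluorescence at 667 nm with signal-to-noise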
[18] = probe aNog binding to arrayed compounds – biochemical, biotinylated probe, 635/667 nm fluorescence, primary screen (AID 1115); details: small-molecule microarray, higher = more signal;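 also: probe is biotinylated aNog protein used at 0.15 µg/mL for 1 h at 4 C; z-score combines 667 nm fluorescence of each spot with its signal to noise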
[19] = molecular target: Torsin-1A-interacting protein 1 (Homo sapiens) (UniProt Q5JTV8); assay: compound microarray binding of lysate hLAP1 – cell lysate, small-molecule microarray, COS7 lysate, 635/667 nm fluorescence, primary screen (AID 1116); details: 635 nm fluorescence, higher = more signal
[20] = molecular target: Alpha-bungarotoxin (Bungarus multicinctus) (UniProt P60615); assay: compounds binding labelled alpha-BTX control protein – biochemical, small-molecule microarray, Alexa647 label, 635/667 nm fluorescence, artefact control for SMM control protein annotation, profiling panel (AID 1117); details: alpha-BTX-A647 binding fluorescence, higher = more signal
Sequence of Alpha-bungarotoxin (Bungarus multicinctus) (P60615 whole entry, looked up): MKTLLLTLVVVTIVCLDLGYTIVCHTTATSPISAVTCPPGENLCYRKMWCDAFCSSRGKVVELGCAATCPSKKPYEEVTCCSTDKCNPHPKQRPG

Sequence of Follistatin-related protein 3 (Homo sapiens) (O95633 whole entry, looked up): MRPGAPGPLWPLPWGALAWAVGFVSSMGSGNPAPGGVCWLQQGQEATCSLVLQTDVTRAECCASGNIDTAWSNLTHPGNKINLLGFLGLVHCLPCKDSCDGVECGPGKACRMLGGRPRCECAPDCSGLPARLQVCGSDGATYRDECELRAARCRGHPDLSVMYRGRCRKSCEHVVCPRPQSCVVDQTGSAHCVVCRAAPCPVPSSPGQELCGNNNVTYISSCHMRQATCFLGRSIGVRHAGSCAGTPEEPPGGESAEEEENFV
Sequence of Torsin-1A-interacting protein 1 (Homo sapiens) (Q5JTV8 whole entry, looked up): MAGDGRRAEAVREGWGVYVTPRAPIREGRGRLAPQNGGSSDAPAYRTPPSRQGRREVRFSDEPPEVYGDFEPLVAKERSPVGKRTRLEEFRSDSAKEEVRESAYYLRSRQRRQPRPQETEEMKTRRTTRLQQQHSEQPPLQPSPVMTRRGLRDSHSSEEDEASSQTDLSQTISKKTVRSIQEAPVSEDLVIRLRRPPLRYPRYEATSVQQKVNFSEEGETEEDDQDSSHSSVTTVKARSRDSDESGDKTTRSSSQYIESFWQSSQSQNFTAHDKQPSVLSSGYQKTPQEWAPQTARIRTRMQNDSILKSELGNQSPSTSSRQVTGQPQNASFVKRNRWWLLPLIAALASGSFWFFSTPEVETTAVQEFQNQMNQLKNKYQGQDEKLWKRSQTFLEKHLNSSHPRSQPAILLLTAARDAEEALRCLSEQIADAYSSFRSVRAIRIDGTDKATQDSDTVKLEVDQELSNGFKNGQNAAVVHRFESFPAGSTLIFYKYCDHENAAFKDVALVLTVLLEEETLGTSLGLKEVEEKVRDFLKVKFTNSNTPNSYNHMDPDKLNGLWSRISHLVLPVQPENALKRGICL
Sequence of Dickkopf-related protein 1 (Homo sapiens) (O94907 whole entry, looked up): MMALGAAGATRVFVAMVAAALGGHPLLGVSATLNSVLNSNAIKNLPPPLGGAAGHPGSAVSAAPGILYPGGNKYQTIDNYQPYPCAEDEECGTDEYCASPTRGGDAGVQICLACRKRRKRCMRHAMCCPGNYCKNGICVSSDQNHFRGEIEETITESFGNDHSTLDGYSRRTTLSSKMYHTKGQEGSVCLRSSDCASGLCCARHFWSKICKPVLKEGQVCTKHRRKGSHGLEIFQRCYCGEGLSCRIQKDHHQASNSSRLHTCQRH
Sequence of Epidermal growth factor receptor (Homo sapiens) (P00533 whole entry, looked up): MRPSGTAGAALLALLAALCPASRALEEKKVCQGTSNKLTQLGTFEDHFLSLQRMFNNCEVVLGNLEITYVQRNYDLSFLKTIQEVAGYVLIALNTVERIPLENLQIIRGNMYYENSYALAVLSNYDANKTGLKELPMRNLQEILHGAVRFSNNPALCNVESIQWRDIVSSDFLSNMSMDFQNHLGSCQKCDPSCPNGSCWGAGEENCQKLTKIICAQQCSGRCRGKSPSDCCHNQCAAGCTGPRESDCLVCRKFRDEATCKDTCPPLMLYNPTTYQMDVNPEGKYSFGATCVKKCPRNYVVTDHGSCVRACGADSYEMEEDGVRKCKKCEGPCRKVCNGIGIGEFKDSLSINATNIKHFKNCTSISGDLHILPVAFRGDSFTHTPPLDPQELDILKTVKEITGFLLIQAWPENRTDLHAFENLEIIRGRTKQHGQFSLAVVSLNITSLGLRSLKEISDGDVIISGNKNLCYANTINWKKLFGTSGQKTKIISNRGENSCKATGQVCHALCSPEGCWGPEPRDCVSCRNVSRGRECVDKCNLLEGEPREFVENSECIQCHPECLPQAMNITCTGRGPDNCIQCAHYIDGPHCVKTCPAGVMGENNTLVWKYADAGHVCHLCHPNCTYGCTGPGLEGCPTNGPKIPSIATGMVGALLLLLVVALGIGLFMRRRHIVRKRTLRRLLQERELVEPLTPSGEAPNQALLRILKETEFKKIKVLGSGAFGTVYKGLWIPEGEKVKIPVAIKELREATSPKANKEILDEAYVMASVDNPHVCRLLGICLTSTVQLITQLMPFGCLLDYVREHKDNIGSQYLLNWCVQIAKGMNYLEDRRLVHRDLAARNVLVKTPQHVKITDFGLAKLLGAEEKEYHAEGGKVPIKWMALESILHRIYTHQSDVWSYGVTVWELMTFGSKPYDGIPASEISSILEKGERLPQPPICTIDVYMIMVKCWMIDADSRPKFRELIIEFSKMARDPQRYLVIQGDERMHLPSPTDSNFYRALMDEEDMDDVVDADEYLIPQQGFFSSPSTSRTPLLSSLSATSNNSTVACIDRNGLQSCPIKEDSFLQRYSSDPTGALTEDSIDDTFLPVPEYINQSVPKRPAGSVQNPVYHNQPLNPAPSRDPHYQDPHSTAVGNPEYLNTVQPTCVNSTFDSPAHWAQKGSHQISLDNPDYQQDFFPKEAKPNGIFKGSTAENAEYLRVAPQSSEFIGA
Sequence of Fibroblast growth factor 10 (Homo sapiens) (O15520 whole entry, looked up): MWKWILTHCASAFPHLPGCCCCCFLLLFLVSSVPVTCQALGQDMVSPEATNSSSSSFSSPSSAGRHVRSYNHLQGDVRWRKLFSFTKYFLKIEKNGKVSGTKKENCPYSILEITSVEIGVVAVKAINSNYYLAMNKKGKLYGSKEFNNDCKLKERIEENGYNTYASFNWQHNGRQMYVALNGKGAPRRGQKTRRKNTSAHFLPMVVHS
Sequence of Left-right determination factor 2 (Homo sapiens) (O00292 whole entry, looked up): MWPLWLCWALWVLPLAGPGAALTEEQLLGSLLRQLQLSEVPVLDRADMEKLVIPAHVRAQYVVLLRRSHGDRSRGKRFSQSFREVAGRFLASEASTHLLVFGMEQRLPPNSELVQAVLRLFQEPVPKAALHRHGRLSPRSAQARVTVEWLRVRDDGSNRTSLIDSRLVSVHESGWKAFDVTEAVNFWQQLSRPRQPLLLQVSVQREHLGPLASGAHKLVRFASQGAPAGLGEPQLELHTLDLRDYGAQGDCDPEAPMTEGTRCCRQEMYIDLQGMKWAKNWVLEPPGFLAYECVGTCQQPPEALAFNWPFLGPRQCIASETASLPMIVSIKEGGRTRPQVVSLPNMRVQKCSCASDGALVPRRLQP

Row | SMILES | composite z-score [1] | composite z-score [2] | composite z-score [3] | z-score [4] | composite z-score [5] | composite z-score [6] | composite z-score [7] | composite z-score [8] | composite z-score [9] | composite z-score [10] | composite z-score [11] | z-score [12] | composite z-score [13] | composite z-score [14] | composite z-score [15] | composite z-score [16] | composite z-score [17] | composite z-score [18] | composite z-score [19] | composite z-score [20]
1 | CCCNC(=O)[C@@]1(c2ccc([N+](=O)[O-])cc2)CC(=O)N(C2CCCCC2)[C@@H]1c1ccc(CO)cc1 | 0.472 | 0.175 | 0.39 | -0.867 (inactive) | 0.946 | 1.22 | 0.237 | 0.869 | 0.301 | 0.254 | 1.5 | -0.887 | 0.357 | 0.653 | -0.0681 | -0.0285 | 0.446 | -0.0216 | 1.2 | 0.764
2 | CN(C)CCCCNC(=O)[C@@H]1C[C@@H]2C(=O)N[C@@H](Cc3ccccc3)C(=O)N2[C@@H]1c1cccc(OCCO)c1 | 0.769 | 0.0115 | 0.393 | -1.88 (inactive) | 0.407 | 0.727 | 0.404 | 1.26 | 1.28 | 0.0765 | 1.34 | 4.01 | 1.24 | -0.349 | -0.125 | -0.127 | 0.0952 | -0.0721 | 0.0715 | 0.612
3 | O=C(NCC(F)(F)F)[C@@H]1c2ccccc2C(=O)N(Cc2cc(F)cc(C(F)(F)F)c2)[C@H]1c1ccc(CO)cc1 | 0.251 | -0.0632 | 0.941 | 0.408 (inactive) | -0.788 | -0.587 | -1.12 | -1.29 | -1.39 | -0.53 | 0.463 | -0.661 | -1.53 | 0.152 | 0.712 | -0.096 | -0.0709 | -0.074 | -0.468 | -0.758
4 | NC(=O)NCC#Cc1ccc2c(c1)[C@]1(C(=O)N2)[C@H](C(=O)O)[C@H]2C(=O)O[C@H](c3ccccc3)[C@H](c3ccccc3)N2[C@@H]1c1ccc(OCCO)cc1 | 1.49 | 0.0638 | 0.799 | -0.253 (inactive) | 0.261 | -0.547 | -0.03 | 0.582 | 0.158 | 0.882 | 1.05 | -0.327 | -0.288 | 0.382 | 0.117 | 0.0077 | 0.13 | -0.265 | 0.324 | 2.01
5 | CN(C)C(=O)[C@@]1(CCS(=O)(=O)c2ccccc2)N=C(c2ccc(OCCCO)cc2)O[C@H]1c1ccccc1 | 1.32 | 0.415 | 0.854 | 2.27 (inactive) | 0.961 | 1.29 | -0.806 | 0.455 | -0.94 | 0.54 | 1.46 | -1.76 | -0.757 | 1.47 | 0.759 | 0.16 | 0.207 | 0.812 | 1.84 | 1.9
6 | [N-]=[N+]=NCc1ccccc1C[C@@]1(C(=O)NCc2ccccc2)N=C(c2ccc(OCCCO)cc2)O[C@@H]1c1ccccc1N=[N+]=[N-] | -0.108 | 0.559 | 1.13 | -0.758 (inactive) | 0.894 | 1.21 | -0.475 | -0.206 | -0.666 | 0.376 | 1.41 | -2.26 | -0.346 | 1.31 | 0.845 | 0.0839 | 0.108 | 1.29 | 1.45 | 0.937
7 | COCCOC(=O)N1C(=O)[C@@]2(c3cc(C#CC4=CCCCC4)ccc31)[C@H](c1ccc(OCCO)cc1)N1[C@H](c3ccccc3)[C@H](c3ccccc3)OC(=O)[C@H]1[C@@H]2C(=O)N1CCN(c2ncccn2)CC1 | 0.28 | 0.0367 | 0.262 | 0.515 (inactive) | 1.34 | 1.3 | 0.494 | 0.866 | 0.605 | 0.783 | 1.05 | -0.807 | 0.671 | 0.623 | 0.189 | -0.034 | -0.0146 | 0.759 | 0.835 | 0.418
8 | N#Cc1ccc(NN2C(C(O)c3ccc(F)cc3)C=CC3C(=O)N(c4ccccc4)C(=O)C32)cc1 (stereo not given) | 1.3 | 0.151 | 0.581 | 1.52 (inactive) | -0.286 | -0.0563 | -0.746 | -0.0131 | -0.716 | 0.856 | 0.771 | -0.41 | -0.81 | 2.39 | 1.04 | 0.0334 | -0.0578 | 1.83 | 2.24 | 1.05
9 | CC(C)(C)OC(=O)CC[C@]1(C(=O)NCc2ccccc2)N=C(c2ccc(OCCCO)cc2)O[C@H]1c1ccccc1CN=[N+]=[N-] | 1.45 | 0.242 | 0.545 | 0.22 (inactive) | 1.22 | 1.36 | 0.227 | 1.37 | 0.133 | 0.554 | 1.41 | -2.11 | 0.735 | 1.27 | -0.232 | 0.152 | 0.0483 | -0.0768 | 1.69 | 0.466
10 | OCC1CC(c2ccccc2)=NO1 (stereo not given) | 0.0686 | -0.217 | -0.354 | -0.0813 (inactive) | 0.0912 | 0.0016 | 0.37 | -0.0588 | 0.473 | 0.685 | -1.07 | 0.381 | 0.43 | -0.759 | -0.445 | -0.0084 | -0.248 | 0.21 | 0.19 | -0.0251
11 | CCCCC=C[C@@H](NC(=O)c1ccc(-c2ccccc2)cc1)c1ccccc1 | 0.379 | 0.0006 | 0.087 | 2.94 (inactive) | 0.462 | 1.08 | 0.0139 | -0.203 | 0.381 | 0.183 | 1.31 | -2.21 | 0.184 | 0.107 | 0.506 | 0.123 | 0.934 | 0.964 | 1.11 | 0.401
12 | COc1ccc(C(O)C2C=CC3C(=O)N(c4ccccc4)C(=O)C3N2Nc2ccc([N+](=O)[O-])cc2)cc1 (stereo not given) | 1.43 | 1.37 | 1.23 | 0.304 (inactive) | 0.774 | 0.998 | 0.0207 | 0.952 | -0.655 | 0.918 | 0.487 | -0.925 | -0.425 | 1.45 | 0.622 | 0.315 | 0.109 | -0.064 | 1.66 | 1.32
13 | O=C1O[C@@H](c2ccccc2)[C@@H](c2ccccc2)N2[C@@H](c3ccc(OCCO)cc3)[C@]3(C(=O)Nc4ccccc43)[C@@H](C(=O)O)[C@H]12 | 0.327 | -0.483 | 0.273 | -0.715 (inactive) | 0.119 | -0.739 | -0.38 | -0.415 | -0.32 | 0.758 | 0.908 | -1.47 | -0.318 | -0.0663 | 0.883 | 0.779 | 0.297 | 2.26 | -0.308 | 0.323
14 | CCOC(=O)C[C@H]1[C@H](OC(=O)Cc2ccc3c(c2)OCO3)[C@@H](NC(=O)CC(C)C)c2cc(OCCCO)ccc2N1C(=O)Cc1ccc(OC)cc1 | -0.25 | -0.283 | -0.0563 | -1.86 (inactive) | 0.139 | 0.0308 | -0.0638 | -0.0495 | 0.0009 | 0.26 | 0.479 | -0.948 | 0.073 | -0.221 | -0.361 | -0.012 | -0.138 | -0.25 | 0.466 | 1.03
15 | O=C(NCCCCCNC(=O)/C(Cc1ccccc1)=N/O)OCc1ccccc1 | -0.263 | -0.314 | -0.603 | -1.54 (inactive) | 0.0434 | -0.201 | 0.445 | 0.206 | 0.229 | -0.182 | -0.0938 | -1.24 | 0.629 | -0.503 | -0.592 | -0.0445 | -0.426 | -0.633 | 0.154 | 0.269
16 | COc1ccc(CCNC(=O)[C@@H]2c3ccccc3C(=O)N(Cc3cc(C(F)(F)F)cc(C(F)(F)F)c3)[C@H]2c2ccc(CO)cc2)cc1 | 1.1 | 0.0172 | 0.716 | -0.082 (inactive) | 0.0696 | -0.331 | -0.358 | -0.272 | -0.594 | -0.167 | 0.867 | -1.06 | -0.31 | 0.0713 | -0.935 | -0.141 | -0.147 | -0.273 | 0.338 | 0.795
